The campaign covered roughly 290,000 compounds. About 27,000 (9.3%) were called active. Shown is part of a subset that was picked to be rich in actives. A number with no mark means an inactive call. No stated cut-off is given here; in the data, active means inhibition mostly above about 28% (no sharp cut-off); inactive means mostly below about 43%.
Assay: A qHTS for Small Molecule Inhibitors of Shiga Toxin; on inhibition: 0% is about no effect
Conditions: Vero cells, Shiga toxin protein synthesis inhibition reporter; at 38.7 µM, active compounds read high

SMILES | inhibition
Cc1cc(Cl)ccc1NC(=S)N1CCC(C(N)=O)(N2CCCCC2)CC1 | -10.1%
N/C(=N\OC(=O)c1ccc2c(c1)OCO2)c1ccc(Br)cc1 | 73.3% (active)
CC1CCCCN1C(=S)NCc1ccccc1 (stereo not drawn) | -6.29%
CCN(CC)CCn1c(/N=C/c2cc(Br)ccc2O)nc2ccccc21 | 26.3%
COc1ccc(-c2csc(Nc3ccccn3)n2)cc1 | 48% (active)
O=C(/C=C/c1ccco1)Nc1ccc(Oc2ccccc2)cc1 | 80.2% (active)
CCC(C(=O)OC)n1cnc2c(oc3ccccc32)c1=O (stereo not drawn) | 27.3%
Cc1ccc(NC(=O)c2sccc2C)cc1[N+](=O)[O-] | 87.3% (active)
Cc1ccc(-c2noc(C3CCCN(C(=O)c4cccc(Cl)c4)C3)n2)o1 (stereo not drawn) | 69.1% (active)
Cc1nc(NC(=O)C2CCCCC2)sc1C | 61.6% (active)
Cc1cc2nc(SCCN3CCOCC3)[nH]c2cc1C | 59.3% (active)
Cc1n[nH]c(C)c1S(=O)(=O)N1CCCC(C(=O)Nc2ccc(Br)cc2)C1 (stereo not drawn) | 3.93%
Cc1cc(/C=C2\SC(=O)N(C)C2=O)c(C)n1-c1cccc(C(=O)O)c1 | 3.52%
Cc1ccnc2nc(C(=O)Nc3nnc(-c4ccccc4)o3)nn12 | 71.9% (active)
O=C(CN1C(=O)c2cccnc2Oc2ccc(Cl)cc21)Nc1ccc(F)cc1 | -1.35%
CCCOC(=O)c1[nH]c2c(c1C)C(=O)CC(c1cccs1)C2 (stereo not drawn) | -12.4%
Cc1ccc(/C=N/NC(=O)CNC(=O)COc2ccccc2)o1 | -15.5%
CN1CCC(CN)(N2CCN(c3ccccc3)CC2)CC1 | -6.52%
CCOCCCNc1c(CC)c(C)c(C#N)c2nc3ccccc3n12 | -5.72%
O=S(=O)(Nc1ccc2[nH]ncc2c1)c1ccccc1Cl | -6.01%
CCOC(=O)C1(CCOc2ccccc2)CCN(C(=O)c2cncs2)CC1 | -4.69%
CC(=O)Nc1ccccc1OC(C)C(=O)N1CCC(C)CC1 (stereo not drawn) | -7.84%
O=C(NNC(=O)C(O)c1ccccc1)NC1CCCCC1 (stereo not drawn) | -13.5%
CCCc1ccc(OCCNC(=O)c2ccco2)cc1 | 78.3% (active)

SMILES | inhibition
COc1ccc(OC)c(CNC(=O)c2cc(=O)[nH]c3ccc(S(=O)(=O)N4CCCC4)cc23)c1 | -3.87%
COC(=O)c1cc(C(=O)NC(C)C2CC3CCC2C3)cc([N+](=O)[O-])c1 (stereo not drawn) | -13%
CSc1nnc(-c2ccc(C(F)(F)F)cn2)o1 | 47.1% (active)
Cc1cccc(N(C)C(=O)CN2C(=O)COc3ccc(S(=O)(=O)N4CCCCCC4)cc32)c1 | 4.44%
Oc1ccc(N=Cc2sc3ccccc3c2Cl)cc1 | 77.5% (active)
COC(=O)c1ccc(NC(=O)CSc2nncc3ccc(OC)c(OC)c23)cc1 | -11.5%
COc1ccc(OCC(=O)N2CCOCC2)cc1 | 51.9%
Cn1cc(CCC(=O)NC2CC2)c2ccccc21 | 11.7%
COc1ccc(NS(=O)(=O)c2cccc3nsnc23)cc1Cl | -3.74%
Cc1cc(C)n(S(=O)(=O)c2cccc([N+](=O)[O-])c2)n1 | -4.69%
Cc1cc(/C=N/n2cnnc2)c(C)n1-c1cccc(C(=O)O)c1 | 26.3%
Cc1cc2c(c(=O)n1Cc1ccccc1)C1O[C@](CCCCN3C(=O)c4ccccc4C3=O)(Cc3ccccc31)O2 | inactive
COc1ccc(CNC(=O)C(c2ccc(O)cc2)N(Cc2ccco2)C(=O)c2snc(C(N)=O)c2N)cc1 (stereo not drawn) | -11.7%
CC1(C)Cc2ccccc2/C(=C/C(=O)c2ccccc2)N1 | -3.39%
CCN1CCN(C(=O)CSc2ccc(C)cc2)CC1 | 52.4%
COc1ccc(C(=O)Nc2ccccc2C(=O)N/N=C/c2ccc(O)c(OC)c2)cc1 | -21.6%
Cc1cccc2c1cnn2C(=O)CCC(=O)NC1CCCCC1 | -4.08%
O=C(c1ccc(Oc2ccc(Cl)cc2)c([N+](=O)[O-])c1)N1CCCC1 | -5.51%
COC(=O)CN1C(=O)C(C)(C)Oc2ccc(C(=O)Nc3cccc(OC)c3)cc21 | -0.621%
COC(=O)CSc1nccc(-c2cccs2)n1 | 46.2%
Cc1ccc(N(Cc2cc(=O)[nH]c3ccccc23)C(=O)CCl)cc1 | -5.41%
COCCCNC(=O)/C(C#N)=C/c1c(N2CCCCCC2)nc2ccccn2c1=O | -3.53%
CC(C)CC(CC(C)C)=NNC(=O)c1ccc(CSc2nncn2C)cc1 | 16%
O=C1C2C3C=CC(C4CC34)C2C(=O)N1/N=C/c1ccc(-c2ccccc2[N+](=O)[O-])o1 (stereo not drawn) | 61.9%

From PubChem BioAssay AID2315 (National Center for Advancing Translational Sciences (NCATS), 2010)
